Records with an inconclusive call do not appear. Active and inactive are the calls of the source. How the source made its calls, unless noted: active means hit-call score of the fitted dose curve at least 0.9, where 1 is the maximum; inactive means score below 0.9.
Assays:
[1] = CCTE_Mundy_HCI_hNP1_CellTiter: CCTE's Cell Titer-Glo 2 Assay in human neuroprogenitor cells for Viability, Mundy Lab (AID 2284241; active means hit-call score of the fitted dose curve at least 0.9, where 1 is the maximum)
Method in brief: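 Viability read as luminescent ATP content (CellTiter-Glo, 30 min room temperature) twenty-four hours after dosing, relative to DMSO. Cells: WA09-derived hNP1 neuroprogenitors on poly-L-ornithine/laminin, plated 40 to 44 hours before chemical.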

[2] = read-out: Interleukin 17F (IL17F), IL17F (gene 112744); assay: BSK_BT_xIL17F: BioMAP Diversity Plus: BT Assay for Interleukin 17F (IL17F) Biomarker Activity (AID 2284243); conditions: primary human B cells with PBMC
Method in brief: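 Luminex readout of IL-17F secretion, 24 h; cells: human B cells with PBMC; positive-direction analysis, DMSO control.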

[3] = read-out: Actin alpha 1 (ACTA1), ACTA1 (gene 58); assay: BSK_MyoF_ACTA1: BioMAP Diversity Plus: MyoF Assay for Actin alpha 1 (ACTA1) Biomarker Activity (AID 2284244); conditions: primary human lung fibroblasts
Method in brief: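 ELISA read-out of a-SMA in primary human lung fibroblast cultures, 24 h post-dosing. Activity scored in the positive direction versus DMSO baseline.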

[4] = read-out: Interleukin 2 (IL2), IL2 (gene 3558); assay: BSK_BT_xIL2: BioMAP Diversity Plus: BT Assay for Interleukin 2 (IL2) Biomarker Activity (AID 2284245); conditions: primary human B cells with PBMC
Method in brief: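 Readout: supernatant IL-2 via Luminex xMAP after 24 h chemical dosing of a B cell/PBMC primary human co-culture. DMSO serves as negative control and baseline; increases in signal were fitted.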

[5] = read-out: Basic fibroblast growth factor (bFGF), FGF2 (gene 2247); assay: BSK_MyoF_bFGF: BioMAP Diversity Plus: MyoF Assay for Basic fibroblast growth factor (bFGF) Biomarker Activity (AID 2284246); conditions: primary human lung fibroblasts
Method in brief: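 Primary human lung fibroblast culture, 24 h compound exposure; ELISA read-out of bFGF. Positive-direction fit vs DMSO baseline. Cytotoxicity: SRB stain (0.1% SRB, 10% TCA fixation, 560 nm) in parallel wells.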

[6] = read-out: Collagen IV, COL4A1 (gene 1282); assay: BSK_MyoF_CollagenIV: BioMAP Diversity Plus: MyoF Assay for Collagen IV Biomarker Activity (AID 2284247); conditions: primary human lung fibroblasts
Method in brief: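 ELISA read-out of Collagen IV in lung fibroblast cultures, 24 h post-dosing; gain of signal relative to DMSO vehicle baseline defines activity.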

[7] = read-out: Monokine induced gamma interferon (MIG), CXCL9 (gene 4283); assay: BSK_KF3CT_MIG: BioMAP Diversity Plus: KF3CT Assay for Monokine induced gamma interferon (MIG) Biomarker Activity (AID 2284248); conditions: primary human keratinocytes with fibroblasts
Method in brief: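 MIG in dosed human skin co-cultures was measured by ELISA at 24 h, relative to DMSO.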

[8] = read-out: Vascular cell adhesion molecule 1 (VCAM1), VCAM1 (gene 7412); assay: BSK_BF4T_VCAM1: BioMAP Diversity Plus: BF4T Assay for Vascular cell adhesion molecule 1 (VCAM1) Biomarker Activity (AID 2284249); conditions: primary human bronchial epithelial cells with fibroblasts
Method in brief: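 Cell-surface VCAM-1 quantified by ELISA after 24 h chemical exposure of human bronchial epithelial/dermal fibroblast co-cultures, with SRB staining in parallel wells for cytotoxicity; DMSO baseline, positive-direction fitting.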

[9] = read-out: Collagen I, COL1A1 (gene 1277); assay: BSK_hDFCGF_CollagenI: BioMAP Diversity Plus: hDFCGF Assay for Collagen I Biomarker Activity (AID 2284250); conditions: primary human foreskin fibroblasts
Method in brief: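 ELISA read-out of Collagen I in human dermal foreskin fibroblast cultures, 24 h after dosing. Gain of signal versus DMSO vehicle defines activity.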

[10] = read-out: Interferon-inducible T-cell alpha chemoattractant (ITAC), CXCL11 (gene 6373); assay: BSK_hDFCGF_ITAC: BioMAP Diversity Plus: hDFCGF Assay for Interferon-inducible T-cell alpha chemoattractant (ITAC) Biomarker Activity (AID 2284251); conditions: primary human foreskin fibroblasts
Method in brief: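 Measured by ELISA, the chemokine level serves as the endpoint in human skin fibroblast primary cultures 24 h after compound addition. Increases relative to DMSO-treated wells define activity.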

[11] = read-out: Plasminogen activator inhibitor-1 (PAI1), SERPINE1 (gene 5054); assay: BSK_KF3CT_PAI1: BioMAP Diversity Plus: KF3CT Assay for Plasminogen activator inhibitor-1 (PAI1) Biomarker Activity (AID 2284252); conditions: primary human keratinocytes with fibroblasts
Method in brief: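 Keratinocyte + dermal fibroblast co-culture (human primary); 24 h post-dose; PAI-1 by ELISA; gain-of-signal fit vs DMSO control.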

[12] = read-out: Monocyte Chemoattractant Protein-1 (MCP1), CCL2 (gene 6347); assay: BSK_IMphg_MCP1: BioMAP Diversity Plus: IMphg Assay for Monocyte Chemoattractant Protein-1 (MCP1) Biomarker Activity (AID 2284253); conditions: primary human endothelial cells with macrophages
Method in brief: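 ELISA readout of MCP-1 at 24 hours in IMphg co-cultures of venular endothelial cells and macrophages, normalised to DMSO; parallel cultures stained with sulforhodamine B for overt cytotoxicity.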

[13] = read-out: Interleukin-8 (IL8), CXCL8 (gene 3576); assay: BSK_KF3CT_IL8: BioMAP Diversity Plus: KF3CT Assay for Interleukin-8 (IL8) Biomarker Activity (AID 2284254); conditions: primary human keratinocytes with fibroblasts
Method in brief: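 Using parallel SRB-stained cultures to flag overt toxicity, the study quantified IL-8 by ELISA in human keratinocyte–foreskin fibroblast co-cultures 24 h after dosing, with DMSO as negative control and baseline.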

[14] = read-out: Macrophage Inflammatory Protein-1 Alpha (MIP1a), CCL3 (gene 6348); assay: BSK_IMphg_MIP1a: BioMAP Diversity Plus: IMphg Assay for Macrophage Inflammatory Protein-1 Alpha (MIP1a) Biomarker Activity (AID 2284255); conditions: primary human endothelial cells with macrophages
Method in brief: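 MIP-1a protein levels were quantified by ELISA after 24 h treatment of human endothelial cell–macrophage co-cultures, compared with DMSO. Parallel cultures were fixed with TCA and stained with 0.1% SRB to gauge overt cytotoxicity.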

[15] = read-out: Plasminogen activator inhibitor-1 (PAI1), SERPINE1 (gene 5054); assay: BSK_MyoF_PAI1: BioMAP Diversity Plus: MyoF Assay for Plasminogen activator inhibitor-1 (PAI1) Biomarker Activity (AID 2284256); conditions: primary human lung fibroblasts
Method in brief: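 In this multiplexed primary-cell system, fibroblasts from human lung received compound for 24 h before ELISA detection of PAI-1; overt toxicity was checked by SRB (0.1%, TCA-fixed, 560 nm) in parallel wells.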

CD69, CD69 (gene 969) = assay: BSK_IMphg_CD69: BioMAP Diversity Plus: IMphg Assay for CD69 Biomarker Activity (AID 2284257); conditions: primary human endothelial cells with macrophages
Method in brief: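 Readout is ELISA for CD69 in primary human venular endothelial cell/macrophage co-culture, taken at 24 h post-dosing. SRB staining of parallel cultures gauged overt cytotoxicity; signal increase versus DMSO defined activity.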

[16] = read-out: Eotaxin 3, CCL26 (gene 10344); assay: BSK_BF4T_Eotaxin3: BioMAP Diversity Plus: BF4T Assay for Eotaxin 3 Biomarker Activity (AID 2284258); conditions: primary human bronchial epithelial cells with fibroblasts
Method in brief: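 ELISA measurement of Eotaxin-3 after 24 h chemical exposure in a bronchial epithelial/dermal fibroblast co-culture, with DMSO as baseline. Parallel SRB staining (0.1% SRB after 10% TCA fixation, 560 nm) flagged overt cytotoxicity.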

[17] = read-out: Monocyte Chemoattractant Protein-1 (MCP1), CCL2 (gene 6347); assay: BSK_BF4T_MCP1: BioMAP Diversity Plus: BF4T Assay for Monocyte Chemoattractant Protein-1 (MCP1) Biomarker Activity (AID 2284259); conditions: primary human bronchial epithelial cells with fibroblasts
Method in brief: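 MCP-1 ELISA readout taken 24 h after dosing in the BF4T system (bronchial epithelial cells plus dermal fibroblasts). Parallel SRB total-protein staining flagged cytotoxicity; DMSO served as baseline, positive fitting direction.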

[18] = read-out: Intercellular Adhesion Molecule 1 (ICAM1), ICAM1 (gene 3383); assay: BSK_BF4T_ICAM1: BioMAP Diversity Plus: BF4T Assay for Intercellular Adhesion Molecule 1 (ICAM1) Biomarker Activity (AID 2284260); conditions: primary human bronchial epithelial cells with fibroblasts
Method in brief: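 ICAM-1 levels measured by ELISA after 24 h chemical treatment of bronchial epithelial cell/dermal fibroblast co-cultures, read against DMSO baseline. Overt cytotoxicity checked in parallel cultures by sulforhodamine B staining.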

Measured: AC50

O=C(O)C(F)(F)C(F)(F)C(F)(F)C(F)(F)C(F)(F)C(F)(F)F
inactive: all assays above

COC[C@H](C)N(C(=O)CCl)c1c(C)csc1C
inactive: [2] | [3] | [4] | [5] | [6] | [15]

COc1cc(OC)nc(NC(=O)NS(=O)(=O)c2ncccc2C(=O)N(C)C)n1
inactive: [2] | [3] | [4] | [5] | [6] | [15]

CC(C)c1ccc(CO)cc1
inactive: [2] | [3] | [4] | [5] | [6] | [15]

Oc1c(I)cc(I)cc1I
inactive: [2] | [4] | [5] | [15]
active: [3] 20 µM | [6] 4.34 µM

ClC1=C(Cl)[C@]2(Cl)[C@H]3[C@H]([C@H]4C=C[C@H]3C4)[C@@]1(Cl)C2(Cl)Cl
active: [2] 27 µM | [3] 8.66 µM
inactive: [4] | [5] | [6] | [15]

COP(=S)(OC)Oc1c(Cl)cc(C)cc1Cl
inactive: [2] | [3] | [4] | [5] | [6] | [15]

CCCCCCCCC(=O)NCc1ccc(O)c(OC)c1
inactive: [2] | [3] | [4] | [5] | [6] | [15]

O=S(=O)(c1ccc(Cl)cc1)c1ccc(Cl)cc1
inactive: [2] | [3] | [4] | [5] | [6] | [15]

CCOP(=S)(OCC)Oc1ccc(S(C)=O)cc1 (stereo not drawn)
inactive: [2] | [3] | [4] | [5] | [6] | [15]

COC(=O)Cc1ccccc1
inactive: [7] | [9] | [10] | [11] | [13]

CCSC(C)CC1CC(=O)C(C(CC)=NOC/C=C/Cl)=C(O)C1 (stereo not drawn)
inactive: [2] | [3] | [4] | [5] | [6] | [15]

COP(=S)(OC)Oc1ccc(S(=O)(=O)N(C)C)cc1
inactive: [2] | [3] | [4] | [5] | [6] | [15]

Oc1ccc(-c2ccccc2)cc1
inactive: [2] | [3] | [4] | [5] | [6] | [15]

CC(=O)OC(c1ccccc1)C(Cl)(Cl)Cl (stereo not drawn)
inactive: [7] | [9] | [10] | [11] | [13]

O=C(OC1CCCCC1)c1ccccc1C(=O)OC1CCCCC1
inactive: [5] | [6]
active: [2] 30.8 µM | [3] 12.5 µM | [4] 30.9 µM | [15] 20.9 µM

CCOC(=O)/C=C(C)/C=C/C[C@@H](C)CCCC(C)C
active: [2] 25.6 µM | [3] 29.6 µM | [4] 20 µM | [5] 32.5 µM | [6] 7.11 µM | [15] 32.3 µM

Nc1cccc2ccccc12
inactive: [2] | [3] | [4] | [5] | [6] | [15]

CCOP(=S)(OCC)SCCS(=O)(=O)CC
inactive: [2] | [3] | [5] | [6] | [15]
active: [4] 23.9 µM

O=Cc1cccc(Oc2ccccc2)c1
inactive: [2] | [3] | [4] | [5] | [6] | [15]

CCNc1nc(NC(C)(C)C)nc(SC)n1
active: [2] 20 µM
inactive: [3] | [4] | [5] | [6] | [15]

NC(=S)Nc1ccccc1
inactive: [2] | [3] | [4] | [5] | [6] | [15]
